# From PubChem BioAssay (NCATS)
# The source made the active and inactive calls. A call without a number means that no potency is given here. Calls come from the whole dose curve; as a rule, active = well fitted inhibition curve with a large enough effect; inconclusive = small, poorly fitted or top-dose-only effect; inactive = flat fitted curve, though single readings scatter.
# Molecular target: DNA polymerase III PolC-type (Bacillus subtilis (strain 168)) (UniProt P13267)
# Assay: qHTS Validation Assay for the Inhibitors of DNA Replication in Gram-Positive Bacteria (AID 485295)
# Details: Gram-positive bacterial DNA replication assay; series mostly up to 57.1 µM
# Experimental: B Subtilis DNA polymerase III holoenzyme complex was assayed for DNA production by fluorescent detection of the double-stranded DNA product with PicoGreen dye. The holoenzyme complex was reconstituted from the following purified protein components: DNA Polymerase III, beta subunit processivity factor, SSB single-stranded DNA binding protein, and Primase. Single-stranded, circular M13Gori was used as a substrate with dNTPs and NTPs also supplied to the substrate reagent. Compounds from the NCGC collection were incubated with the holoenzyme mixture for […] at room temperature to allow binding to occur, and then the reaction was started by the addition of substrate. After 30 min incubation at room temperature, PicoGreen solution containing EDTA was added to stop the reaction and to visualize the double-stranded DNA produced. Reaction progress was measured in a ViewLux CCD imager in fluorescence intensity mode by using 480 nm excitation and 540 nm emission filter set.
# 1. Thaw screening compounds.
# 2. Label assay plates. Prepare pipette tips, reagent reservoirs, buffers and controls.
# 1. Thaw Enzymes, DNA template, Nucleotides and PicoGreen dye concentrate. Thawed enzymes are stable on ice for ~1
# week. Other thawed components are stable indefinitely.
# 2. Prepare sufficient quantities of Enzyme, Substrate and PicoGreen Quench mixes (according to Table II). For the number of
# compound plates being screened.
# 3. Ensure that the tip wash station reservoirs have clean water and turn on recirculating chiller so that the chilled deck position
# 1. Load 2 uL of EDTA controls (250 mM, Background, 100 % inhibition) and 2 uL of DMSO controls (Negative control, 0%
# inhibition) in the screening plates (flat-bottomed black 384-well polypropylene, Greiner Bio-one).
# 2. Place Enzyme mix reservoir on the chiller position of the liquid handler deck. Make sure that chiller will maintain
# temperature of Enzyme mix at 4degC. Substrate mix and PicoGreen Quench can be stored at room temp.
# 3. Program liquid handling robotics to dispense 18 uL of Enzyme mix into assay plates. Wash tips.
# 4. Aspirate and dispense 2 uL of compound from compound plates, mix and Incubate at room temperature for 10 minutes.
# 5. Aspirate 5 ul of Substrate mix, dispense into assay plates and mix by pipetting. Wash tips.
# 6. Incubate at room temperature (21 +/- 1 deg C) for 20 minutes.
# 7. Quench reactions by addition of 25 uL PicoGreen Quench mix and mix by pipetting (using HTS robotics or bulk reagent
# dispenser such as a Multidrop or uFill). Keep plates in the dark or stacked until ready to read fluorescence.
# 8. Read fluorescence intensity of plates on plate reader using "Fluorescein (Ex 485 nm/ Em 535 nm, 0.1s)" setting.
# Potency is the fitted concentration of half-maximal effect.
# Sequence of DNA polymerase III PolC-type (Bacillus subtilis (strain 168)) (P13267 whole entry, looked up): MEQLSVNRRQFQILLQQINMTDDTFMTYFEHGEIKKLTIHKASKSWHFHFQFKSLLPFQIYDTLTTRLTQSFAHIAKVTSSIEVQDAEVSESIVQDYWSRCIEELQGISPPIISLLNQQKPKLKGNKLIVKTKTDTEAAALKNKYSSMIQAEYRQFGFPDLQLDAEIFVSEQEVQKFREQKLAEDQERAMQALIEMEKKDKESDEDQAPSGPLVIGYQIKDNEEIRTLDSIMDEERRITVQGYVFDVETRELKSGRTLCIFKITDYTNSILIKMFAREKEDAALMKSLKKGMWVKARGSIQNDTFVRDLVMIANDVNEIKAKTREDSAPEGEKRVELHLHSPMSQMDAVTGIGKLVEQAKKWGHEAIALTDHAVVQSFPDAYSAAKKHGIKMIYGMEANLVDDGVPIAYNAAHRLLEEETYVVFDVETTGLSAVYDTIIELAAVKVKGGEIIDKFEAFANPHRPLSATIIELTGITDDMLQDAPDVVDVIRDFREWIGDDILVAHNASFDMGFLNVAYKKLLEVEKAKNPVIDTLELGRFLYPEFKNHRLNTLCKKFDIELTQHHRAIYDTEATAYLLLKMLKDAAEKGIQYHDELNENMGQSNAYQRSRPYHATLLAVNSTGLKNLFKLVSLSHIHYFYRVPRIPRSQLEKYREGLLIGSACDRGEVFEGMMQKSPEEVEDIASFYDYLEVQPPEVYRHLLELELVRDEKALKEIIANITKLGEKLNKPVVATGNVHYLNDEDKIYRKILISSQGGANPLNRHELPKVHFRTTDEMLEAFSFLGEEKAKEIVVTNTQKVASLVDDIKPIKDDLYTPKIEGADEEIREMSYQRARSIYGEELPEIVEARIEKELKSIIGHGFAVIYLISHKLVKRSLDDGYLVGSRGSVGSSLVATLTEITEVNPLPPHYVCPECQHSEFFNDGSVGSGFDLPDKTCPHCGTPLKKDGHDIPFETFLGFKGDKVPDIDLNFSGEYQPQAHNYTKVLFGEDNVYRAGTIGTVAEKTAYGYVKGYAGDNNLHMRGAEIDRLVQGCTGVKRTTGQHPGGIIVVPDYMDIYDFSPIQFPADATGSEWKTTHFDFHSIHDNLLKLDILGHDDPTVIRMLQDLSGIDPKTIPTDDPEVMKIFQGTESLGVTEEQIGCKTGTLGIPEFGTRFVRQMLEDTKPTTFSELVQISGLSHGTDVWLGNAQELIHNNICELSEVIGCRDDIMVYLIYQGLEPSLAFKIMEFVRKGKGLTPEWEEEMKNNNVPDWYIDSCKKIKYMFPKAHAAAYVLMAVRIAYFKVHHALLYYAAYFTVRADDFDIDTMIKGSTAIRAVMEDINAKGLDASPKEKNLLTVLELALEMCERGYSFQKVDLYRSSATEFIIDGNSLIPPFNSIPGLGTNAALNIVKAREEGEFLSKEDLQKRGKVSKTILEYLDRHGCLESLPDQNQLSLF
row,Structure (SMILES),Potency
1,CCN(CC)CCNC(=O)c1cc(S(C)(=O)=O)ccc1OC,inactive
2,C=CCc1ccccc1OCC(O)CNC(C)C (stereo not given),inactive
3,CCCN(CCC)C(=O)C(CCC(=O)O)NC(=O)c1ccccc1 (stereo not given),inactive
4,COCC(=O)O[C@]1(CCN(C)CCCc2nc3ccccc3[nH]2)CCc2cc(F)ccc2[C@@H]1C(C)C,inactive
5,CN1CCN(CC(=O)N2c3ccccc3C(=O)Nc3cccnc32)CC1,inactive
6,CCN(CC)CCCN(c1ccccc1)C1Cc2ccccc2C1,inactive
7,CN(C)C(=O)Oc1cccc([N+](C)(C)C)c1,inactive
8,c1cnc(N2CCN(Cc3ccc4c(c3)OCO4)CC2)nc1,inactive
9,N[C@@H](COP(=O)(O)O)C(=O)O,inactive
10,OCCN1CCN(CCCN2c3ccccc3C=Cc3ccccc32)CC1,inactive
11,Cc1ccc(S(=O)(=O)NC(=O)NN2CCCCCC2)cc1,inactive
12,NC/C=C/C(=O)O,inactive
13,CCCN1C[C@H](CSC)C[C@@H]2c3cccc4[nH]cc(c34)C[C@H]21,inactive
14,C[n+]1cc2c3c(ccc2c2ccc4cc5c(cc4c21)OCO5)OCO3,8.44 µM (active)
15,NC(Cc1ccc(Cl)cc1)C(=O)O (stereo not given),inactive
16,CCOC(=O)C1=C(C)NC(C)=C(C(=O)OC)C1c1cccc(Cl)c1Cl (stereo not given),inactive
17,C[C@]12CCC(=O)C=C1CC[C@@H]1[C@@H]2C(=O)C[C@@]2(C)[C@H]1CC[C@]2(O)C(=O)CO,inactive
18,Cc1nc2ccccn2c(=O)c1CCN1CCC(C(=O)c2ccc(F)cc2)CC1,inactive
19,CCn1ccnc1CC1COc2ccccc2O1 (stereo not given),inactive
20,CCc1c(C)[nH]c2c1C(=O)C(CN1CCOCC1)CC2 (stereo not given),inactive

row,Structure (SMILES),Potency
1,CCCOc1ccccc1-c1nc2n[nH]nc2c(=O)[nH]1,inactive
2,CNC1(C)C2CCC(C2)C1(C)C (stereo not given),inactive
3,CCCCCCCC/C=C\CCCCCCCC(=O)NCc1ccc(O)c(OC)c1,inactive
4,COc1ccc([C@@H]2Sc3ccccc3N(CCN(C)C)C(=O)[C@@H]2OC(C)=O)cc1,inactive
5,NS(=O)(=O)c1cc2c(cc1Cl)NC(C1CC3C=CC1C3)NS2(=O)=O (stereo not given),inactive
6,COC(=O)C1=C(C)NC(C)=C(C(=O)OCCN(C)Cc2ccccc2)C1c1cccc([N+](=O)[O-])c1 (stereo not given),inactive
7,COc1cc(C(=O)OCCCN2CCCN(CCCOC(=O)c3cc(OC)c(OC)c(OC)c3)CC2)cc(OC)c1OC,inactive
8,CCCCNc1c(C(=O)OCC)c(C)nc2c1cnn2CC,inactive
9,CCOC(=O)c1cnc2c(cnn2CC)c1NN=C(C)C,inactive
10,Cc1ccc(=O)n(-c2ccccc2)c1,inactive
11,C[C@]12C=CC(=O)C=C1CC[C@H]1[C@@H]3C[C@@H](O)[C@](O)(C(=O)CO)[C@@]3(C)C[C@H](O)[C@@]12F,inactive
12,CC(N=C(NC#N)Nc1ccncc1)C(C)(C)C (stereo not given),inactive
13,CN(C)C(=O)Oc1ccc[n+](C)c1,inactive
14,Cc1cccc(C)c1NC(=O)C(C)N (stereo not given),inactive
15,COCCOC(=O)C1=C(C)NC(C)=C(C(=O)OC(C)C)C1c1cccc([N+](=O)[O-])c1 (stereo not given),inactive
16,CN(C)C/C=C(/c1ccc(Br)cc1)c1cccnc1,inactive
17,CC(=O)[C@@]1(O)CC[C@H]2[C@@H]3CCC4=CC(=O)CC[C@]4(C)[C@H]3CC[C@@]21C,inactive
18,NC(N)=N/N=C/c1c(Cl)cccc1Cl,inactive
19,OC(CCN1CCCCC1)(c1ccccc1)C1CCCCC1 (stereo not given),inactive
20,C[N+](C)(C)CCOC(=O)CCC(=O)OCC[N+](C)(C)C,inactive
